Measurements reported in PubChem BioAssay (EPA / NIEHS).
Some structures have more than one record in an assay (separate samples or runs), and their calls can disagree. Active and inactive are the calls of the source. How the source made its calls: active means hit-call score of the fitted dose curve at least 0.9, where 1 is the maximum; inactive means score below 0.9.

target: Transcription factor Sp1 (Homo sapiens) (UniProt P08047); test: ATG_Sp1_CIS: Attagene CIS-FACTORIAL HepG2 Assay for human Specificity Protein 1 (Sp1) (AID 2282961); details: HepG2 Sp1 cis-reporter transcription, actives raise or lower the signal
Sequence (P08047 whole entry, looked up): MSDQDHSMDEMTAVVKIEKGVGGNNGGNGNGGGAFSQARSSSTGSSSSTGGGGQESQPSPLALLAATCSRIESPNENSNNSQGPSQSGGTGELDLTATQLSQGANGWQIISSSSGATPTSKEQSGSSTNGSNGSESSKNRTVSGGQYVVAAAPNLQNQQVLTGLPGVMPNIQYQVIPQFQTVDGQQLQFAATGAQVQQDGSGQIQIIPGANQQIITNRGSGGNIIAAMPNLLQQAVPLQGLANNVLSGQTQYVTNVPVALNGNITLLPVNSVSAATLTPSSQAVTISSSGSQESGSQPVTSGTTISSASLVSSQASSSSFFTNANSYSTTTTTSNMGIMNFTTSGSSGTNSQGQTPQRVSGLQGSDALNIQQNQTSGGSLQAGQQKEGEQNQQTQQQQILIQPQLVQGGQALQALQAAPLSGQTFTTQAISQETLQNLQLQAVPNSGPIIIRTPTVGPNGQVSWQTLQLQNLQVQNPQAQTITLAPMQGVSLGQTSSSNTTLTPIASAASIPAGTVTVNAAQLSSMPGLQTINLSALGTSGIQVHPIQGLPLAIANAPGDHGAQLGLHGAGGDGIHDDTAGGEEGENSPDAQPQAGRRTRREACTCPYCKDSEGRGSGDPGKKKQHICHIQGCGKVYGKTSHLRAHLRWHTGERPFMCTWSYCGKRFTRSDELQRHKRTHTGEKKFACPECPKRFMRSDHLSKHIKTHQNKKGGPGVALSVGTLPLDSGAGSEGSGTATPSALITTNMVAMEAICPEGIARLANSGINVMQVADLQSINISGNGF
Method: ATG_CIS is a cell-based, multiplexed-readout assay that uses HepG2, a human liver cell line, with measurements taken at 24 hours after chemical dosing in a 24-well plate.ATG_Sp1_CIS is one of 52 assay component(s) measured or calculated from the ATG_CIS assay. It is designed to make measurements of mRNA induction, a form of inducible reporter, as detected with fluorescence intensity signals by Reverse transcription polymerase chain reaction (RT-PCR) and Capillary electrophoresis technology.Data from the assay component ATG_Sp1_CIS was analyzed into 1 assay endpoint. This assay endpoint, ATG_Sp1_CIS, was analyzed with bidirectional fitting relative to DMSO as the negative control and baseline of activity. Using a type of inducible reporter, measures of mRNA for gain or loss-of-signal activity can be used to understand the reporter gene at the transcription factor-level as they relate to the gene SP1. Furthermore, this assay endpoint can be referred to as a primary readout, because this assay has produced multiple assay endpoints where this one serves a reporter gene function. To generalize the intended target to other relatable targets, this assay endpoint is annotated to the dna binding intended target family, where the subfamily is zinc finger.
Human liver HepG2 cells are transiently transfected with multiple reporter transcription units (MRTUs) in 6-well plates using FuGene 6 reagent (Roche; 3 ml FuGene/1 mg DNA). The MRTU constructs are regulated by a cis-regulating element (promoter). […] A major difference between the CIS and TRANS system is that in CIS activities of endogenous TFs are measured, whereas the TRANS assay evaluates changes in activities of exogenous, chimeric NR-Gal4 proteins. […] At the end of 24 hour incubation, total RNA was isolated using TriZol reagent (Invitrogen). The isolated RNA is then reverse-transcribed using oligo(dT) primer and Mo-MLV reverse transcriptase (Invitrogen) with DNAse I (Ambion) treatment for 30 min. The one-tenth of the produced cDNA was amplified by PCR using Taq DNA polymerase (Invitrogen) and two reporter sequence-specific primers. The PCR products were fluorescently labeled by primer extension with 6-arboxyfluorescein (6-FAM) 5'-labeled reporter sequence-specific primer (2 min at 95 C, 20 s at 68 C and 10 min at 72 C) and these products were digested with 5U of HpaI (New England Biolabs) for 2h at 37 C. The fragments were purified using Qiaquick PCR columns (Qiagen), analyzed on an ABI 3130xL genetic analyzer (Applied Biosystems) with peak positions identified by using a set of X-rhodamine (ROX)-labeled MapMarker1000 molecular weight standards (BioVentures). The raw capillary electrophoresis data was processed using Attagraph software (Attagene).

| SMILES | outcome | AC50 |
| --- | --- | --- |
| O=C1CCCO1 | inactive |  |
| O=C(N[C@H](c1ccccc1)[C@@H]1CN2CCC1CC2)c1c(Cl)ccc(C(F)(F)F)c1Cl | inactive |  |
| COC(=O)Nc1nc2ccccc2[nH]1 | inactive |  |
| C1=Cc2cccc3cccc1c23 | inactive |  |
| CCCCCCCCCCCCCN1CC(C)OC(C)C1 (stereo not given) | inactive |  |
| CC(C)(C)OOC(C)(C)CCC(C)(C)OOC(C)(C)C |  | 177 µM (active) |
| C[C@]12C=CC3=C4CCC(=O)C=C4CC[C@H]3[C@@H]1CC[C@@H]2O | inactive | 8.08 µM (active) |
| COP(=S)(OC)SCN1C(=O)c2ccccc2C1=O | inactive |  |
| ClCCOCCCl | inactive |  |
| COc1cc(C=O)cc2c1[C@H](COC(N)=O)[C@]1(OC(C)=O)ON2C[C@H]2[C@@H]1N2C(C)=O | inactive |  |
| CC(C)COC(=O)c1ccccc1C(=O)OCC(C)C | inactive |  |
| C=CCc1ccc2c(c1)OCO2 | inactive |  |
| CCCCCCCCOC(=O)c1ccc(C(=O)OCCCCCCCC)c(C(=O)OCCCCCCCC)c1 | inactive |  |
| Cc1ccc(N)c(N)c1 | inactive |  |
| CCCCC(CC)COC(=O)c1ccc(C(=O)OCC(CC)CCCC)c(C(=O)OCC(CC)CCCC)c1 (stereo not given) | inactive |  |
| OCCOCCO | inactive |  |
| CC(C)(C)C(O)(CCc1ccc(Cl)cc1)Cn1cncn1 (stereo not given) | inactive |  |
| Cn1cc(-c2ccccc2)c(=O)c(-c2cccc(C(F)(F)F)c2)c1 | inactive |  |
| Cc1ccc([N+](=O)[O-])cc1 | inactive |  |
| Nc1ccc(Cl)cc1N | inactive |  |

| SMILES | outcome | AC50 |
| --- | --- | --- |
| [As]#[In] | inactive |  |
| Oc1ccccc1Cl | inactive |  |
| [O-][Cl+]O | inactive |  |
| C[N+](C)(C)CC1CO1 (stereo not given) | inactive |  |
| Brc1ccc(Oc2ccccc2)cc1 |  | 100 µM (active) |
| CC(C)(C)OOC(=O)c1ccccc1 | inactive |  |
| c1ccc2c(c1)-c1cccc3cccc-2c13 | inactive |  |
| Cc1ccc(N)cc1 | inactive |  |
| CCNS(=O)(=O)C(F)(F)C(F)(F)C(F)(F)C(F)(F)C(F)(F)C(F)(F)C(F)(F)C(F)(F)F | inactive |  |
| O=C(Oc1ccc(Br)cc1)N1CCN2CCC1CC2 | inactive |  |
| Nc1ccc(N=Nc2ccccc2)cc1 | inactive |  |
| ClC1=C(Cl)[C@]2(Cl)[C@H]3[C@H]([C@@H]4C=C[C@H]3C4)[C@@]1(Cl)C2(Cl)Cl | inactive |  |
| N#CC(Br)Br | inactive |  |
| CNC(=O)Oc1cccc2c1OC(C)(C)C2 | inactive |  |
| O=C(O)C1C2CCC(O2)C1C(=O)O (stereo not given) |  | 100 µM (active) |
| c1ccc(NNc2ccccc2)cc1 | inactive |  |
| Oc1ccc2ccc3cccc4ccc1c2c34 | inactive |  |
| CCCCCCCCn1sccc1=O |  | 17 µM (active) |
| CO[C@@H]1[C@H](OC(=O)NC(=O)CCl)CC[C@]2(CO2)[C@H]1[C@@]1(C)O[C@@H]1CC=C(C)C | inactive |  |
